In the supplement of paper PMC10646978:
± gives the standard deviation.

Experiments:
Conditions in all cases: modulator concentration 10 µM
[1] = system: RAW-Dual (murine macrophage reporter line); assay: NF-kB reporter (SEAP) activity fold change vs agonist alone; higher = enhanced NF-kB activity
In short: (§1)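 Compound reached 10 μM final in each well by pin transfer, onto RAW-Dual murine macrophage reporter cells seeded at 50 000 per well in 384-well plates. After 1 hour at 37 °C, the cells were stimulated overnight with a PRR agonist. SEAP in the supernatant was read with QUANTI-Blue at 620 nm absorbance for NF-κB, and Lucia luciferase was read with QUANTI-Luc luminescence for IRF. Each signal was turned into fold change against the mean agonist-only control on the same plate, and two replicate plates were averaged with propagated errors.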

[2] = system: RAW-Dual (murine macrophage reporter line); assay: IRF reporter (Lucia luciferase) activity fold change vs agonist alone; higher = enhanced IRF activity
In short: as §1

[3] = system: RAW-Dual (murine macrophage reporter line); assay: viability score (confluency relative to resting cells, overnight) (fraction); higher = more viable, active = viable (0.7 or more)
In short: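 Compound was added at a final 10 μM to RAW-Dual macrophages in 384-well plates and left overnight. Confluency was imaged with IncuCyte, and two masks were generated in IncuCyte software over all imaged wells. Each viability score is confluency relative to resting cells, and a compound met the cutoff only when both masks were above 70% of resting cells.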

[4] = agonist: CpG ODN 1826 0.5 ug/mL

Structure (SMILES)	NF-kB reporter [1, 4]	NF-kB reporter ([1]; agonist: LPS 0.1 ug/mL)	NF-kB reporter ([1]; agonist: MPLA […])	IRF reporter ([2]; agonist: 3'3'-cGAMP 10 ug/mL)	IRF reporter ([2]; agonist: LPS 0.1 ug/mL)	IRF reporter ([2]; agonist: MPLA […])	viability score [3]
COc1ccc(CNC(=O)c2cnc3n(c2=O)CCS3)cc1	1.21 ± 0.29	1.04 ± 0.055	2.54 ± 1.4	0.934 ± 0.038	1.1 ± 0.15	1.25 ± 0.19	1 (active)
COc1ccc(C2Nc3ccc(C(=O)c4ccccc4)cc3NC3=C2C(=O)CCC3)c(OC)c1 (stereo not given)	0.77 ± 0.06	0.844 ± 0.04	1.08 ± 0.095	0.933 ± 0.047	1.41 ± 0.11	1.58 ± 0.17	1.01 (active)
CCOc1ccc2nc(S(N)(=O)=O)sc2c1	0.804 ± 0.2	1.02 ± 0.051	0.985 ± 0.067	0.855 ± 0.029	0.897 ± 0.11	0.953 ± 0.2	1.01 (active)
COCCN1C(=O)CN(C2CCN(Cc3cc(OC)cc(OC)c3)CC2)C1=O	0.918 ± 0.047	1.14 ± 0.11	0.881 ± 0.04	0.979 ± 0.051	1.09 ± 0.12	1.13 ± 0.13	1.01 (active)
Oc1ccc(C=NCc2ccccc2)cc1	1.11 ± 0.12	1.08 ± 0.079	1.04 ± 0.038	0.921 ± 0.11	0.999 ± 0.05	1.06 ± 0.19	1 (active)
Fc1ccc2ccccc2c1	0.958 ± 0.077	0.979 ± 0.16	1.01 ± 0.13	1.03 ± 0.033	1.12 ± 0.12	1.15 ± 0.18	1.01 (active)
CCC(c1ccc(O)cc1)C(CC)c1ccc(O)cc1 (stereo not given) [Prestw-699]	0.567 ± 0.043	0.883 ± 0.068	1.02 ± 0.1	0.75 ± 0.13	0.84 ± 0.11	1.06 ± 0.16	0.181 (inactive)
CCCCC(=O)N(Cc1ccc(-c2ccccc2-c2nn[nH]n2)cc1)C(C(=O)O)C(C)C (stereo not given)	1.12 ± 0.27	0.965 ± 0.081	1.02 ± 0.082	0.71 ± 0.055	1.03 ± 0.14	1.04 ± 0.2	1 (active)
C[C@H](N[C@@H](CCc1ccccc1)C(=O)O)C(=O)N1CCC[C@H]1C(=O)O.O.O	1.15 ± 0.086	1.09 ± 0.16	1.03 ± 0.073	1.17 ± 0.31	0.953 ± 0.057	0.906 ± 0.077	0.993 (active)
CC(C)NCC(O)COCCOc1ccc(C(C)(C)C)cc1.Cl (stereo not given)	0.593 ± 0.039	1.06 ± 0.079	1.13 ± 0.079	0.569 ± 0.034	1.31 ± 0.14	1.57 ± 0.37	0.934 (active)
COc1ccc(N(CC(=O)N2CCc3ccccc3C2)S(C)(=O)=O)cc1Cl	1.18 ± 0.12	1.05 ± 0.077	0.987 ± 0.059	1.06 ± 0.033	1.52 ± 0.12	1.11 ± 0.13	1.01 (active)
COc1ccc(S(=O)(=O)N2CCC(c3ccccc3)S(=O)(=O)CC2)cc1Cl (stereo not given)	0.831 ± 0.2	1.08 ± 0.082	0.978 ± 0.065	0.708 ± 0.024	1 ± 0.15	1.21 ± 0.32	0.999 (active)
C=CCN1CCCC1CNC(=O)c1cc2nn[nH]c2cc1OC.Cl (stereo not given)	0.987 ± 0.2	1.05 ± 0.16	0.962 ± 0.14	0.917 ± 0.045	1.3 ± 0.31	0.93 ± 0.07	0.999 (active)
COCCOC(=O)C1=C(C)NC(C)=C(C(=O)OC(C)C)C1c1cccc([N+](=O)[O-])c1 (stereo not given)	0.837 ± 0.07	1.05 ± 0.064	0.88 ± 0.076	1.11 ± 0.037	1.31 ± 0.18	1.11 ± 0.13	0.979 (active)
O=[N+]([O-])c1ccc(Nc2ccccc2O)c2nonc12	1.74 ± 0.097	1.21 ± 0.088	1.7 ± 0.099	0.69 ± 0.023	1.55 ± 0.11	1.28 ± 0.17	0.9 (active)
O=C(CSc1ncnc2c(-c3ccccc3)c[nH]c12)NCc1ccc(Cl)cc1	1.18 ± 0.059	1.13 ± 0.089	0.796 ± 0.035	1.25 ± 0.064	1.18 ± 0.093	1.24 ± 0.26	0.99 (active)
CCC(C(=O)N1CCC2(CC1)CC2(F)F)c1ccccc1 (stereo not given)	1.08 ± 0.069	1.08 ± 0.098	1.62 ± 0.45	1.06 ± 0.048	1.19 ± 0.24	1.36 ± 0.33	0.911 (active)
Cc1ccc(-c2cc(C(F)(F)F)nn2-c2ccc(S(N)(=O)=O)cc2)cc1	0.337 ± 0.026	0.481 ± 0.03	0.59 ± 0.078	1.1 ± 0.091	0.848 ± 0.052	0.984 ± 0.087	0.183 (inactive)
CCC1(C)CC(CCN)(c2ccc(C)cc2)CCO1 (stereo not given)	0.826 ± 0.053	1.02 ± 0.08	0.992 ± 0.047	0.822 ± 0.048	0.904 ± 0.06	0.843 ± 0.083	0.962 (active)
CC(C)(C)C1CCC(OC(=O)CCC(=O)O)CC1 (stereo not given)	0.999 ± 0.16	0.931 ± 0.073	0.903 ± 0.087	1.07 ± 0.049	1.32 ± 0.21	1.32 ± 0.24	0.997 (active)
COC(=O)C1=CN(CC2CCCO2)C=C(C(=O)OC)C1c1cccc(OC)c1 (stereo not given)	1.36 ± 0.25	0.859 ± 0.065	1.29 ± 0.13	0.943 ± 0.034	0.947 ± 0.045	0.879 ± 0.13	0.994 (active)
COc1ccccc1N1CCN(CC(O)COc2cccc3ccccc23)CC1.Cl.Cl (stereo not given)	0.595 ± 0.13	0.696 ± 0.13	0.725 ± 0.048	0.654 ± 0.03	1.17 ± 0.34	1.17 ± 0.22	0.97 (active)
Brc1c(NC2=NCCN2)ccc2nccnc12 [Prestw-1751]	1.24 ± 0.13	0.858 ± 0.079	0.97 ± 0.035	1.02 ± 0.043	1.01 ± 0.054	1.01 ± 0.12	0.996 (active)
CCOC(=O)c1ccc(-c2ccc(C=C(C#N)C(=O)Nc3ccc(F)cc3)o2)cc1	0.979 ± 0.09	1.08 ± 0.063	1.05 ± 0.068	0.929 ± 0.042	1.29 ± 0.25	1.06 ± 0.14	1.01 (active)
Cn1nc(CNS(=O)(=O)c2cccc(C(F)(F)F)c2)c2c1CCCC2	0.981 ± 0.052	0.98 ± 0.092	1.21 ± 0.13	0.987 ± 0.085	1.06 ± 0.15	1.05 ± 0.27	0.926 (active)
